In the supplement of paper PMC3545927:
Some of the results follow. No count for the full screen is at hand.

Biological target: furin, P09958
Assay: furin cleavage Z-score vs untreated control; higher = more cleavage, active = 3.5 or more, inactive = 1 or less, 8 variable residues between constant flanks
How it was run: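 Abundance of DNA freed from bead-bound 8-mer peptide–cDNA fusions by purified furin was measured as sequencing read counts after PCR adapter tagging. Cutting ran 7.5, 15 or 30 min in 0.01 ml of 50 mM HEPES pH 7.5 with CaCl2 and NaCl at 1:10 enzyme:substrate. The cleavage Z-score expresses these log counts against furin-free reactions after lowess adjustment and median absolute deviation scaling.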

furin, P09958, sequence (P09958 whole entry): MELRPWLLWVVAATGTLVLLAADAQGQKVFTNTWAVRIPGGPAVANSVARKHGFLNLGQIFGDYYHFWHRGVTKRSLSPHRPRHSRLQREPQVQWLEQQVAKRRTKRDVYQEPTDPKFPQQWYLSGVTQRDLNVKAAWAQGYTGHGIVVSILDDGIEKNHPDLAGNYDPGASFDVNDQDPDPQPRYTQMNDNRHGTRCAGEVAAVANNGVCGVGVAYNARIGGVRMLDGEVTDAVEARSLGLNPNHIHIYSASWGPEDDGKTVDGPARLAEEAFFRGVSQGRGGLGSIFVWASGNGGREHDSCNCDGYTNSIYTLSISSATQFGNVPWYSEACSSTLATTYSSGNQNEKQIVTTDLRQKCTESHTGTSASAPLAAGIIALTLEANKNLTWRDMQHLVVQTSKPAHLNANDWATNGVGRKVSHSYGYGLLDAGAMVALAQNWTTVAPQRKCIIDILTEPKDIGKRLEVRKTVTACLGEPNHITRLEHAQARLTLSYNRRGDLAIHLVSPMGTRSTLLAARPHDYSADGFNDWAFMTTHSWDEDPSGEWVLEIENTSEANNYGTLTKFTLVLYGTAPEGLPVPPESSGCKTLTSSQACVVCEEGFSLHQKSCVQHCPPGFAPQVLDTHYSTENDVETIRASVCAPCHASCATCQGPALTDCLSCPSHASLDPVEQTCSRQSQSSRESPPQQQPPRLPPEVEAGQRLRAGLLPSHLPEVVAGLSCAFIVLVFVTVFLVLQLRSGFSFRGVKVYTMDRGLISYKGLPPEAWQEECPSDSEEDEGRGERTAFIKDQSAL

Sequence | furin cleavage Z-score (7.5 min) | furin cleavage Z-score (15 min) | furin cleavage Z-score (30 min)
CAIEPRSFSQAGNASASA [TR3] | -0.606 (inactive) | -1.14 (inactive) | -0.409 (inactive)
CATTPKSGSWAGNASASA [HC51] | -0.56 (inactive) | -0.574 (inactive) | -0.879 (inactive)
CARPRRYLYQAGNASASA [FS-2285] | 3.25 | 3.5 | 5.12 (active)
CARPRRSIVFAGNASASA [FS-3229] | 4.51 (active) | 5.67 (active) | 7.41 (active)
CAKPARLIVFAGNASASA [HC1448] | 0.00411 (inactive) | -1.12 (inactive) | -1.48 (inactive)
CASRPCSAHLAGNASASA [HC2493] | 0.596 (inactive) | 1.57 | 0.79 (inactive)
CARRRRSSSVAGNASASA [FS-2299] | 3.15 | 3.17 | 3.52 (active)
CARRNRSTSTAGNASASA [FS-2072] | 4.22 (active) | 6.96 (active) | 4.29 (active)
CARRDRSTSIAGNASASA [FS-3203] | -0.171 (inactive) | 0.756 (inactive) | 1.79
CARRRRSSSTAGNASASA [FS-3068] | 8.2 (active) | 7.85 (active) | 5.87 (active)
CADDEVVTSTAGNASASA [HC2291] | 0.608 (inactive) | 0.354 (inactive) | -0.134 (inactive)
CARRSRAASVAGNASASA [FS-1839] | 1.46 | 1.72 | 3.72 (active)
CALRKRSSSTAGNASASA [FS-3179] | 0.00727 (inactive) | 0.0326 (inactive) | -0.921 (inactive)
CARSFRTASVAGNASASA [FS-3078] | 0.727 (inactive) | 0.141 (inactive) | 1.09
CAMEECDQHLAGNASASA [HC32] | -1.25 (inactive) | -0.295 (inactive) | 0.17 (inactive)
CAGKAIPLEVAGNASASA [HC849] | -0.874 (inactive) | -0.849 (inactive) | -0.983 (inactive)
CAEVVGSTWVAGNASASA [HC122] | -0.227 (inactive) | 0.0769 (inactive) | 0.871 (inactive)
CASTDCSAHLAGNASASA [HC2511] | -0.745 (inactive) | -1.14 (inactive) | 1.19
CAAPKRRRRGAGNASASA [FS-323] | 4.98 (active) | 4.92 (active) | 3.74 (active)
CALFRRRRRGAGNASASA [FS-606] | 5.12 (active) | 5.02 (active) | 5.06 (active)
CAVIPVRRRGAGNASASA [HC730] | -0.464 (inactive) | 0.132 (inactive) | -0.326 (inactive)
CAPHRRRRRGAGNASASA [FS-555] | 5.9 (active) | 4.87 (active) | 5.4 (active)

Sequence | furin cleavage Z-score (7.5 min) | furin cleavage Z-score (15 min) | furin cleavage Z-score (30 min)
CAPGHLRRRGAGNASASA [FS-1046] | -0.0765 (inactive) | 0.0326 (inactive) | 0.261 (inactive)
CAAPARERRGAGNASASA [FS-6] | 7.34 (active) | 8.29 (active) | 7.48 (active)
CATPPRERRGAGNASASA [FS-1095] | -0.768 (inactive) | -0.415 (inactive) | -0.163 (inactive)
CAHGLVSFLVAGNASASA [HC542] | 0.693 (inactive) | -0.401 (inactive) | 0.576 (inactive)
CAVDYPYRLWAGNASASA [HC465] | 0.139 (inactive) | 0.651 (inactive) | 1.32
CATGPCSGSWAGNASASA [HC1856] | -0.371 (inactive) | -0.739 (inactive) | -1.48 (inactive)
CARLKKFQEAAGNASASA [FS-2987] | -0.948 (inactive) | -1.1 (inactive) | -1.63 (inactive)
CAGENLYFQSAGNASASA [TV1] | -1.03 (inactive) | -1.63 (inactive) | -0.511 (inactive)
CAPINAYTTGAGNASASA [HC1191] | 0.157 (inactive) | 0.17 (inactive) | 0.965 (inactive)
CAAERRHYRPAGNASASA [FS-969] | 0.389 (inactive) | 0.437 (inactive) | 0.0544 (inactive)
CACHRRMRRGAGNASASA [FS-404] | 10.7 (active) | 8.52 (active) | 8.21 (active)
CAAESRACRGAGNASASA [FS-742] | -0.725 (inactive) | -0.739 (inactive) | -0.66 (inactive)
CAAERRRRRGAGNASASA [FS-2] | 4.28 (active) | 3.26 | 2.64
CADEVDNKVKAGNASASA [CS4] | -0.725 (inactive) | -1.22 (inactive) | -1.28 (inactive)
CAPGAATAFVAGNASASA [HC1072] | 0.989 (inactive) | 1.72 | 0.199 (inactive)
CASVAATLGFAGNASASA [HC789] | 1.93 | 0.468 (inactive) | 0.352 (inactive)
CARSADGRRFAGNASASA [FS-1654] | -0.463 (inactive) | -0.885 (inactive) | -0.419 (inactive)
CARVARRRRFAGNASASA [FS-1164] | 8.04 (active) | 10 (active) | 7.4 (active)
CAILTRRRRFAGNASASA [FS-1347] | 8.01 (active) | 8.67 (active) | 7.5 (active)
CATQVRRRRFAGNASASA [FS-1497] | 6.78 (active) | 10.5 (active) | 7.46 (active)
CAKDYRRIRFAGNASASA [FS-173] | 0.143 (inactive) | -0.374 (inactive) | 0.736 (inactive)
CAGLRRRRRFAGNASASA [FS-531] | 7.13 (active) | 8.7 (active) | 7.24 (active)
